# Compound activity (PubChem BioAssay)
# Mito fusion yeast: mitochondrial division inhibition or fusion activation. S. cerevisiae fusion-defective mutant growth rescue, CellTiterGlo 48 h. Potency, µM (top dose mostly 46.1 µM), for inactives: at the highest dose growth rescue (activation), hits mostly activators. 320,000 tested, 0.23% active. AID 485298; also: % of control where 0% means no effect; nearly all actives have a fitted effect of over 45% in size
#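 Temperature-sensitive fusion-defective S. cerevisiae (e.g. fzo1-1, mgm1-5) were grown with compound in YPEG medium (3% ethanol, 3% glycerol) for 48 hours at 37C. Growth rescue was measured as viability by CellTiterGlo luminescence after 10 minutes at ambient.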
# a7 integrin act: integrin-mediated muscular dystrophy alleviation activation; AID 624291; alpha7betagal myoblasts, beta-gal FDG fluorescence, 48 h; 350,000 tested, 0.064% active; Potency, µM (titrated, usually from 38.3 µM), inactives show top-dose activation, actives largely listed as activators;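 also: 100% = response of the positive control SU9516; nearly all actives have a fitted effect of over 60% in size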
#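 alpha7betagal+/- myoblasts (passage 13, 250/well) treated 48 h at 37C with compounds at 1:260 dilution of DMSO stock. Lysed, then beta-galactosidase activity read as FDG fluorescence (ex 480/em 540) after 30 min, with pre-read for autofluorescence.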
# SW480 rerep: inducers of DNA re-replication in SW480 colon cancer cells | SW480 DNA re-replication, Hoechst DNA content imaging, 48 h | Potency, µM (series often up to 46.1 µM), inactives show at the highest dose re-replication activation, actives largely listed as activators | 340,000 tested, 1.8% active; also: % of control where 0% means no effect; nearly all actives have a fitted effect of over 55% in size
#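 SW480 cells exposed to compounds for 48 hr at 37 C, 5% CO2, then Hoechst-stained 40 min. Nuclear DNA content imaged by fluorescence scanning (405 nm excitation, 500-530 nm emission); re-replication scored as increased high-intensity nuclei.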
# AT treatment: potential ataxia-telangiectasia treatments restoring KAP-1 phosphorylation; F2112 A-T fibroblasts, KAP-1 phosphorylation AlphaLISA; neocarzinostatin DNA damage 30 min before lysis; Potency, µM (titrated, usually from 57.5 µM), for the others: at the top dose activation, usual class: activators; 320,000 tested, 0.19% active; AID 485349; also: % of control where 0% means no effect; nearly all actives have a fitted effect of over 45% in size
#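 ATM-like activity read as KAP-1 phosphorylation via AlphaLISA donor/acceptor antibody pairs after lysis and 6 hr at 25C. Cells were ATM-null patient fibroblasts (F2112, hTERT), dosed 60 min, then exposed to the DSB inducer NCS for 30 min.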
# MCF10A rerep: inducers of DNA re-replication in MCF 10A breast cells; MCF 10A DNA re-replication, Hoechst nuclear intensity, 48 h; Potency, µM (highest dose often 46.1 µM), without a hit: at the top dose activity, positive = re-replication, usual class: activators; 350,000 tested, 2.9% active; also: % of control where 0% means no effect; nearly all actives have a fitted effect of over 50% in size
# An asterisk follows results filed as active; u = inconclusive; x = not tested or not shown; ! = not confirmed by another sample; [ ] = remark or other dose. Shown are actives, neighbours in structure and some others; about 4.2% of the full set was active somewhere. Calls follow the shape of the dose curve; as a rule, active = well fitted activation curve with a large enough effect; inconclusive = small, poorly fitted or top-dose-only effect; inactive = no such curve, though single readings can be large or run the other way. Potency is read from the fitted curve at half-maximal effect.
SMILES,Mito fusion yeast,a7 integrin act,SW480 rerep,AT treatment,MCF10A rerep
CNC(=S)N(CCc1c(C)[nH]c2ccc(Cl)cc12)Cc1cccnc1,12%,-35%,0%,0.89µM*,-1%
CCC(C)(Oc1ccc(C2(c3ccc(OC(C)(CC)C(=O)O)cc3)CCCCC2)cc1)C(=O)O (stereo not given),x,x,-7%,x,0%
CCN(CC)CCC[C@H](C)Nc1c2ccc(Cl)cc2nc2ccc(OC)cc12,x,x,u,x,13µM*
O=C(N/N=C\c1ccc(Cl)s1)C1COc2ccccc2O1 (stereo not given),1%,36%,16µM*,0%,u
CN1CCN(C(=S)Nc2cccc(S(=O)(=O)N(C)C)c2)CC1,-13%,4%,-30%,0%,-4%
C=CCn1c(SCc2csc(C)n2)nc2sc3c(c2c1=O)CCCC3,20%,2%,3%,-2%,16µM*
CC1(C)CC(=O)C(C2C3=C(CC(C)(C)CC3=O)Oc3ccccc32)C(=O)C1 (stereo not given),2%,-7%,-6%,19%,4%
Cc1cc(SCc2ccc(Cl)cc2Cl)nc(=O)[nH]1,27%,-13%,u,3%,9.2µM*
CC(C)C[C@H](NC(=O)N1c2ccccc2NC(=O)[C@@H]1C(C)C)C(=O)N1CCC[C@@H]1C(=O)O,-2%,-8%,-3%,19%,-10%
CN1/C(=C\C(=O)c2cccs2)Sc2ccccc21,-2%,10%,15µM*,4%,18µM*
Cc1ccc2cc(C#N)c(N3CCCC3)nc2c1C,3%,21%,11µM*,10%,u
COc1cccc(F)c1C(C[N+](=O)[O-])c1c(N)n(C)c(=O)n(C)c1=O (stereo not given),-19%,-27%,4.1µM*,42%,7.3µM*
COc1cc(NC(=O)c2ccccc2)ccc1NC(=O)c1cc2ccccc2o1,2%,7%,6%,18%,u
O=C(N/N=C/c1ccccn1)c1cc(C2CC2)nc2ccccc12,-2%,-35%,u,0%,9%
Cn1cc(C(=O)N2CCN(c3cccc(Cl)c3)CC2)c(=O)c2cc(S(=O)(=O)N3CCOCC3)ccc21,1%,-23%,-15%,2%,0%
CC(C)CCCCCCCCCCCCC(=O)NCC(=O)NC1C(O)C(O)C(Nc2ncnc3nc[nH]c23)OC1C(O)CO (stereo not given),x,u,u,x,0%
CC(C)C#Cc1ccc2c(c1)O[C@@H](CN(C)C(=O)c1cnccn1)[C@@H](C)CN([C@@H](C)CO)S2(=O)=O,x,-7%,x,x,x
CCC(C)N(C)Cc1cccc(C2(O)CCN(S(=O)(=O)c3ccc(F)c(C)c3)CC2)c1 (stereo not given),-3%,-34%,u,12%,15µM*
CCOC(=O)c1cnc2c(OC)cccc2c1NCc1cccnc1,0%,-20%,-34%,-2%,0%
Cc1c(C)c2ccc(O)c(CN3CCN(C)CC3)c2oc1=O,-14%,15%,2%,7%,-7%
CCc1cccc2c(C(=O)COC(=O)c3c(C)noc3C)c[nH]c12,7%,-4%,u,28%,23µM*
CC12CC3CC(C)(C1)CC(C(=O)NCc1ccncc1)(C3)C2,3%,u,-51%,3%,2%
CC(=O)Oc1cc(C)c(OC(C)=O)c2ccccc12,x,x,27µM*,x,u
Cc1ccc(Cl)cc1N1CCN(C(=O)CNC(=O)c2ccc(Br)o2)CC1,16µM*,17%,3%,6%,14%
COC(=O)c1ccc(/C=C(\C#N)c2nc3ccccc3s2)cc1,-5%,7%,-3%,-1%,u
SMILES,Mito fusion yeast,a7 integrin act,SW480 rerep,AT treatment,MCF10A rerep
COc1cccc(CN2CCN(Cc3cc4ccccc4[nH]3)CC2CCO)c1 (stereo not given),-8%,-6%,-2%,4%,u
O=[N+]([O-])c1nn(-c2ccccc2)n(O)c1=NCCc1ccccc1,18µM*,-27%,u,-4%,u
COc1cnc(-c2ccccn2)nc1Sc1ccc(Cl)cc1,-8%,30%[7.66 µM],21µM*,-6%,15µM*
Nc1nc(-c2ccccc2)c(-c2ccccc2)s1,-1%,2%,-1%,0%,4%
Cc1cc(C)cc(NC(=O)c2ccc([N+](=O)[O-])o2)c1,-20%,-54%,u,-2%,3.3µM*
CCCCCCCCN1[C@@H](CC(=O)O)c2cc(C(F)(F)F)ccc2S1(=O)=O,x,-3%,u,x,22%
CCOC(=O)/C=C/S(=O)(=O)c1ccc(NC(C)=O)cc1,3%,-68%,2.6µM*,-3%,2.3µM*
CN(NC(=O)c1cccc(Cl)c1)c1nc(-c2ccccc2)nnc1C(F)(F)F,3%,10%,u,6%,u
Cc1nc(Nc2ccc(Cl)cc2)c(C#N)c(=O)[nH]1,0%,-11%,-21%,10%,8%
COc1cccc(C2=NOC(C(=O)NCc3ccc(F)cc3)C2)c1 (stereo not given),2%,-7%,-8%,-16%,0.73µM*
Cc1ccc(NC(=O)COC(=O)C2(c3ccc(Cl)cc3)CCCC2)cc1,-7%,-38%,u,10%,21µM*
COc1ccc(C2CC(c3ccccc3)=NN2c2ccc(S(N)(=O)=O)cc2)cc1OC (stereo not given),-7%,0%,23µM*,29%,16µM*
CC(C)=CCOc1ccc2ccc(=O)oc2c1,4%,-21%,-2%,15%,-8%
O=C(/C=C\Nc1ccccn1)c1ccc(Cl)cc1,4%,15%,-16%,0%,-18%
CCN(CC)S(=O)(=O)c1ccc(N2CCOCC2)c(NC(=O)c2cc([N+](=O)[O-])ccc2Cl)c1,-3%,-10%,1%,-3%,0%
CCCCCCCCCCCCCCCCn1cc[n+](CC(C)=O)c1,6%,-66%,-35%,2%,15µM*
Cc1ccnc(N2C(=O)c3cccc4c([N+](=O)[O-])ccc(c34)C2=O)c1,-27%,-66%,3.7µM*,-5%,4.6µM*
CC(=O)c1ccc(NC(=S)NC(=O)/C=C/c2ccc(F)cc2)cc1,-19%,-25%,1%,3.2µM*,-14%
COc1ccc(C2CC(c3ccc(Cl)cc3)=NN2c2ccc(S(N)(=O)=O)cc2)cc1 (stereo not given),x,-12%,0.82µM*,16%,u
COc1ccccc1/C=N/Nc1cc(C)nc2ccc(C)cc12,-2%,-9%,3%,10%,-3%
COc1ccc2c(c1OC)c(=O)n1c3ccc(OC(C)C(=O)NCCCN4CCOCC4)cc3c3ccnc2c31 (stereo not given),-4%,-33%,18µM*,20%,5.8µM*
COc1ccc(CCN2C(=O)CN(C3CCC(C)CC3)C(=O)C2c2ccc(OC(C)C)c(OC)c2)cc1OC (stereo not given),-4%,x,x,x,x
Cc1cccc(-c2nc(NCCN(C)C)c3ccccc3n2)c1,x,-38%,x,x,x
